Reference: PubChem BioAssay
A number with no mark means an inactive call. Entries that show only a call come without a potency. For some of these results: Potency and affinity values are given separately. The source made the active and inactive calls. Unless noted, how the calls were made is not given here.

Tests used:
[1] = antimalarial activity against Dd2 strain (AID 2302;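 active means growth inhibition above 50% at the single 2 µM test dose, taken to imply half-maximal potency below 2 µM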); settings: P. falciparum Dd2 in RBCs, LDH growth readout, 72 h; at 2 µM; active compounds read high
[2] = human hepatoma cell viability loss – ATP luminescence, cytotoxicity control for P. falciparum antimalarial project, primary screen (AID 2303;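 active means inhibition above 50%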); settings: HepG2 viability, 24-48 h, at 10 µM, active compounds read high
[3] = biological target: L-lactate dehydrogenase (Plasmodium falciparum (isolate CDC / Honduras)) (UniProt Q27743); assay: PfLDH activity inhibition – cell lysate, 3D7 strain, counter-screen for P. falciparum growth inhibition project (AID 2304); settings: P. falciparum 3D7 crude extract, LDH APAD/NBT absorbance; at 2 µM; active compounds read high
Sequence of L-lactate dehydrogenase (Plasmodium falciparum (isolate CDC / Honduras)) (Q27743 whole entry, looked up): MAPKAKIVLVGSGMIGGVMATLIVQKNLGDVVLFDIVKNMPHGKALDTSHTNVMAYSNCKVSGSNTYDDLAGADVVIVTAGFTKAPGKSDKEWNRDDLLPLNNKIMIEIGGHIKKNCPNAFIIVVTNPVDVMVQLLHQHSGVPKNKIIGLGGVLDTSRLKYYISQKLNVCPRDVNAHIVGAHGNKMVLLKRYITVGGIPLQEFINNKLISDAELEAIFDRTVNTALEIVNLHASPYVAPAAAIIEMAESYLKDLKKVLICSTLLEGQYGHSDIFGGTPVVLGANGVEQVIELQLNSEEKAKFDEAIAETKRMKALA

[4] = inhibition of 3D7 malaria parasite growth – strain 3D7 (AID 2306); settings: P. falciparum 3D7 erythrocytic growth, LDH absorbance, 72 h; at 2 µM; active compounds read high
[5] = biological target: Calcium-dependent protein kinase 1 (Plasmodium falciparum (isolate 3D7)) (UniProt P62344); assay: PfCDPK1 kinase inhibitors, biochemical, TCAMS library (AID 1159585; cut-off not given, nearly all actives have IC50 up to about 0.98 µM;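 further: inhibitors leave more ATP so luminescence rises with inhibition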); settings: recombinant PfCDPK1, Kinase-Glo ATP depletion luminescence
Sequence of Calcium-dependent protein kinase 1 (Plasmodium falciparum (isolate 3D7)) (P62344 whole entry, looked up): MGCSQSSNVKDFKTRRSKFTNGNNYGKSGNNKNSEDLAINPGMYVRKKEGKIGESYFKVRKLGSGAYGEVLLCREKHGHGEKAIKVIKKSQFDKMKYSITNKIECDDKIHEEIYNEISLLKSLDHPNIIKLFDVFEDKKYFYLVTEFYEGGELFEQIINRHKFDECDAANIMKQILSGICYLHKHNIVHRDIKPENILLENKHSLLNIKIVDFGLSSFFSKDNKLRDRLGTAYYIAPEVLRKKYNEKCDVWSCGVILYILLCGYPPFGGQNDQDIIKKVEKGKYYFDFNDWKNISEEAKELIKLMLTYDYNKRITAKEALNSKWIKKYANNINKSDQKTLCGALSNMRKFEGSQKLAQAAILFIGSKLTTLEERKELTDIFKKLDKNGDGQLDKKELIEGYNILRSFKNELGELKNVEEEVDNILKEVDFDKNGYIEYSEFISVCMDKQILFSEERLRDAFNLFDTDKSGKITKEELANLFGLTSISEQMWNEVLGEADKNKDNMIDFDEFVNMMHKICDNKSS

[6] = biological target: Plasmodium falciparum protein kinase 6 (PK6, PF3D7_1337100) (UniProt Q8IDW1); assay: PfPK6 kinase inhibitors, biochemical, TCAMS library (AID 1159586); settings: recombinant PfPK6, Kinase-Glo ATP depletion luminescence
Sequence of Plasmodium falciparum protein kinase 6 (PK6, PF3D7_1337100) (Q8IDW1 1-305): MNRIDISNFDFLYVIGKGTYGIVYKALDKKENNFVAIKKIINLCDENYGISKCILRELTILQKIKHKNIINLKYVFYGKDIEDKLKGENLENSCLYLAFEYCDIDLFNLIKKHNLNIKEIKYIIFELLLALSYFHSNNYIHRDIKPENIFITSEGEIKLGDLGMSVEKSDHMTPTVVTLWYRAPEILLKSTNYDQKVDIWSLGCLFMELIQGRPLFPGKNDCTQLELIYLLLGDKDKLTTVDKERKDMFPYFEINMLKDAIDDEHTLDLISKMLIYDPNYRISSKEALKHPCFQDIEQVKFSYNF

[7] = biological target: Protein kinase 7 (PK7), Plasmodium falciparum 3D7 (PF3D7_0213400) (UniProt Q7YTF7); assay: inhibition of Plasmodium PK7 catalytic activity – biochemical, TCAMS antimalarial set, Kinase-Glo luminescence (AID 1159587); settings: recombinant PfPK7, Kinase-Glo ATP depletion luminescence
Sequence of Protein kinase 7 (PK7), Plasmodium falciparum 3D7 (PF3D7_0213400) (Q7YTF7 1-343): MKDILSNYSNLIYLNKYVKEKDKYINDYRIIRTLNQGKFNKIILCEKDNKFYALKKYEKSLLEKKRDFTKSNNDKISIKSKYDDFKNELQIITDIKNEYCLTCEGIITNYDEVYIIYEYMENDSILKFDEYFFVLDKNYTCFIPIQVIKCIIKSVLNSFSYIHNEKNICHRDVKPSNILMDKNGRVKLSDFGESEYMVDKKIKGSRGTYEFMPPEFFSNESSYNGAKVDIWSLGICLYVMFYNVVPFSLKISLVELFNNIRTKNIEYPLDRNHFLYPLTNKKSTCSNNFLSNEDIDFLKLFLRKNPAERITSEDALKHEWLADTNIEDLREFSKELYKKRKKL

[8] = biological target: Calcium-dependent protein kinase 4 (Plasmodium falciparum (isolate 3D7)) (UniProt Q8IBS5); assay: PfCDPK4 kinase inhibitors, biochemical, TCAMS library (AID 1159588; cut-off not given, nearly all actives have IC50 up to about 0.91 µM); settings: recombinant PfCDPK4, Kinase-Glo ATP depletion luminescence
Sequence of Calcium-dependent protein kinase 4 (Plasmodium falciparum (isolate 3D7)) (Q8IBS5 whole entry, looked up): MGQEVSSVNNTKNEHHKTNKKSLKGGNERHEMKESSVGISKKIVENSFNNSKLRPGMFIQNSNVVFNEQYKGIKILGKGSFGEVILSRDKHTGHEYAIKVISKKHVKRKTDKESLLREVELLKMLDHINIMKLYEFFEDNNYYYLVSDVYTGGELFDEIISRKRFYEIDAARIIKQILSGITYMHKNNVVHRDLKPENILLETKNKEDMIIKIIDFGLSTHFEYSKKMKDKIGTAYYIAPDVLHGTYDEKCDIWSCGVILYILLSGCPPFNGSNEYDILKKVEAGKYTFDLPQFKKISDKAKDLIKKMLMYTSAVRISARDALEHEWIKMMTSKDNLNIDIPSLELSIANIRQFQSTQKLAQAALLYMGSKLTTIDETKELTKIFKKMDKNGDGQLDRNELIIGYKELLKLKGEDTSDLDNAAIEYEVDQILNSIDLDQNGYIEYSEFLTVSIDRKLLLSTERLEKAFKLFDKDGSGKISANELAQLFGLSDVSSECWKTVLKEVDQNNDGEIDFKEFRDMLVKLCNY

Compound	growth inhibition [1]	inhibition [2]	inhibition [3]	growth inhibition [4]	outcome [5]	outcome [6]	outcome [7]	outcome [8]
COc1cc2ccccc2c(CNCCCCCCNCc2c(OC)c(OC)cc3ccccc23)c1OC	89% (active)	100% (active)	-4%	95% (active)	inactive	inactive	inactive	inactive
Cc1cc(N2CC=CCC2)nc(/N=C(\N)Nc2ccc(Cl)cc2)n1	78% (active)	-2%	-8%	100% (active)	inactive	inactive	inactive	inactive
COc1ccc(CNC2CCN(C)CC2)cc1-c1ccc(S(=O)(=O)NC2CCC2)s1	94% (active)	32%	5%	100% (active)	inactive	inactive	inactive	inactive
CCCc1ccc(S(=O)(=O)NC2CCN(c3ccnc(Nc4ccc(OC)cc4)n3)C2)cc1 (stereo not drawn)	45%	42%	0%	89% (active)	inactive	inactive	inactive	inactive
CC(CCc1ccccc1)NCC(O)c1cccc(C(F)(F)F)c1 (stereo not drawn)	98% (active)	18%	4%	99% (active)	inactive	inactive	inactive	inactive
Nc1nc(N)c2c(ccc3ccccc32)n1	20%	60% (active)	-1%	98% (active)	inactive	inactive	inactive	inactive
CC(C)CNCc1ccc(-c2ccc(CN(CCCN3CCN(C)CC3)C(=O)CCC3CCCC3)cc2)cc1	87% (active)	50% (active)	5%	96% (active)	inactive	inactive	inactive	inactive
CC1CCC2(CC1)N=C(N)N=C(N)N2OCc1cc2ccccc2c2ccccc12 (stereo not drawn)	41%	27%	-2%	97% (active)	inactive	inactive	inactive	inactive
CCN(CC)C(=O)C1CCCN(C(=O)Nc2cc(C(F)(F)F)cc(C(F)(F)F)c2)C1 (stereo not drawn)	98% (active)	0%	-2%	86% (active)	inactive	inactive	inactive	inactive
COc1ccc2nccc([C@@H](O)CN3CCC(NC(=O)/C=C/c4cccc(-c5ccccc5)c4)CC3)c2c1	83% (active)	12%	-5%	98% (active)	inactive	inactive	inactive	inactive
c1cc(CN2CCN(c3ccncc3)CC2)cc(-c2ccc(-c3nc4ccccc4[nH]3)cc2)c1	100% (active)	60% (active)	-11%	100% (active)	inactive	inactive	inactive	inactive
Cn1nc(-c2ccc(NC(=O)Nc3cc(C(F)(F)F)ccc3F)c(F)c2)c2cnc(NCCCn3ccnc3)nc21	97% (active)	45%	0%	100% (active)	inactive	inactive	inactive	inactive
C=CCOc1ccc2ccccc2c1CNCCCCCCNCc1c(OCC=C)ccc2ccccc12	98% (active)	99% (active)	3%	100% (active)	inactive	inactive	inactive	inactive
CC(CNC(=O)C(c1cc2ccccc2o1)N1CCN(C(c2ccccc2)c2ccccc2)CC1)c1ccccc1 (stereo not drawn)	89% (active)	2%	-5%	99% (active)	inactive	inactive	inactive	inactive
Cc1ccc(NS(=O)(=O)c2cccs2)cc1-c1cccc(C(=O)Nc2ccc(F)cc2)c1	100% (active)	38%	0%	99% (active)	inactive	inactive	inactive	inactive
COc1ccc(NC(=O)Nc2cccc(-c3cccc(-c4nc5c(C)cccc5[nH]4)c3)c2)cc1	43%	-1%	2%	101% (active)	inactive	inactive	inactive	inactive
CC(=O)NCCNc1cc(N2CCc3ncnc(Nc4ccc(OCc5c(F)cccc5F)c(Cl)c4)c3C2)ncn1	100% (active)	55% (active)	4%	100% (active)	inactive	inactive	inactive	inactive
CN1CCc2cc(NC(=O)c3cc4ccccc4s3)cc(-c3ccccc3)c2CC1	11%	20%	-2%	91% (active)	inactive	inactive	inactive	inactive
Cc1cccc2[nH]c(-c3ccc(-c4ccc(CNCC5CCCO5)cc4)cc3)nc12 (stereo not drawn)	81% (active)	36%	-4%	101% (active)	inactive	inactive	inactive	inactive
CN1CCC(NCc2ccc(S(=O)(=O)Nc3ccc(Oc4cccc(Cl)c4)cc3)cc2)CC1	5%	47%	0%	99% (active)	inactive	inactive	inactive	inactive
O=C(Nc1cccc(CN2CCCN(Cc3ccc4c(c3)OCO4)CC2)c1)c1cc2ccccc2s1	11%	32%	2%	95% (active)	inactive	inactive	inactive	inactive

Compound	growth inhibition [1]	inhibition [2]	inhibition [3]	growth inhibition [4]	outcome [5]	outcome [6]	outcome [7]	outcome [8]
Cc1cc(NCCC(=O)NCCOc2ccccc2)nc(NCCc2ccccc2)n1	9%	-6%	-1%	99% (active)	inactive	inactive	inactive	inactive
c1cc(CNc2ncc(-c3ccsc3)c(-c3nccs3)n2)ccn1	81% (active)	18%	-7%	89% (active)	inactive	inactive	inactive	inactive
COc1ccc(-c2nc(NC(=O)CS(=O)(=O)c3ccc(OC)cc3)sc2C)cc1	89% (active)	6%	-2%	95% (active)	inactive	inactive	inactive	inactive
Fc1ccc(C(OCC2CCCN(Cc3cccc4cccnc34)C2)c2ccc(F)cc2)cc1 (stereo not drawn)	97% (active)	21%	3%	98% (active)	inactive	inactive	inactive	inactive
O=S(=O)(c1ccccc1Cl)N1CCCCC(c2ccc(C(F)(F)F)cc2)=N1	72% (active)	22%	4%	86% (active)	inactive	inactive	inactive	inactive
Cc1ccc2c(OCCN3CCC(Cc4ccc5c(c4)NC(=O)CO5)CC3)cc(F)cc2n1	21%	24%	-2%	89% (active)	inactive	inactive	inactive	inactive
Cc1[nH]c(C)c(-c2ccc(OCCSc3ccncc3)cc2)c(=O)c1Br	95% (active)	-6%	-6%	95% (active)	inactive	inactive	inactive	inactive
CN1CCCC1CCNCc1ccc(-c2ccc(CNCCc3ccccc3)cn2)cc1 (stereo not drawn)	99% (active)	25%	2%	101% (active)	inactive	inactive	inactive	inactive
CCC(C)NC(=O)Nc1ccc(-c2cccc(-c3nc4ccc(C(F)(F)F)cc4[nH]3)c2)cc1 (stereo not drawn)	-1%	45%	0%	97% (active)	inactive	inactive	inactive	inactive
COc1ccc(N2CCc3c(-c4cccc5cnccc45)cc(C)nc32)c(C)c1	-12%	20%	0%	96% (active)	inactive	inactive	inactive	inactive
COc1cccc(-c2cnc(N)c(-c3nc4cc(Cl)c(F)cc4[nH]3)c2)c1	26%	37%	6%	100% (active)	inactive	inactive	inactive	inactive
CCCCCCCCNCc1c(O)ccc2ccccc12	94% (active)	-11%	0%	99% (active)	inactive	inactive	inactive	inactive
CC(C)CN(Cc1c(O)ccc2[nH]c(-c3ccc(F)cc3F)nc12)CC(C)C	92% (active)	11%	-2%	98% (active)	inactive	inactive	inactive	inactive
Cc1ccc(C)c2c1[nH]c1ccc(C3=NCCN3)cc12	-6%	29%	-3%	100% (active)	inactive	inactive	inactive	inactive
N#Cc1ccc(N2CCN(Cc3ccc(-c4ccc(-c5nc6ccc(C(F)(F)F)cc6[nH]5)s4)cc3)CC2)nc1	73% (active)	13%	4%	100% (active)	inactive	inactive	inactive	inactive
COc1cc2ccccc2c(OC)c1CNCCCCCCNCc1c(OC)cc2ccccc2c1OC	91% (active)	100% (active)	0%	93% (active)	inactive	inactive	inactive	inactive
N=C(N)c1ccc(C=CC(=O)NCC(O)CNC(=O)C=Cc2ccc(C(=N)N)cc2)cc1 (stereo not drawn)	80% (active)	-14%	-1%	90% (active)	inactive	inactive	inactive	inactive
CC(Nc1nc(Nc2ccc(F)cc2)nc(SCC(N)=O)n1)c1ccccc1 (stereo not drawn)	87% (active)	14%	-2%	90% (active)	inactive	inactive	inactive	inactive
Cc1cccc(CC(N)=NCCCCCCN=C(N)Cc2cccc(C)c2)c1	97% (active)	12%	3%	97% (active)	inactive	inactive	inactive	inactive
Cc1ccc2cc(NC(=O)CCCCCCCON3C(N)=NC(N)=NC34CCCCC4)ccc2n1	86% (active)	6%	3%	98% (active)	inactive	inactive	inactive	inactive
